Source: PubChem BioAssay (NCI)
This is part of a sample that, as a whole, favours compounds with a hit. Of some 79,000 tested, about 15% had one in any assay. The source made the active and inactive calls. Cut-off read from the data, not from the text of the source: active = growth inhibition above about 70%; inactive = the rest.

Assays:
[1] = NCI Yeast Anticancer Drug Screen. Data for the rad52 strain (AID 147);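 note: 0% = growth of vehicle-treated control cultures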; conditions: S. cerevisiae rad52 mutant growth inhibition, active compounds read high
Procedure, shortened: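 Genetically altered yeast (DNA damage repair defect) treated with compound; inhibition calculated relative to vehicle.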

[2] = NCI Yeast Anticancer Drug Screen. Data for the wt1 strain (AID 149);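 note: 0% = growth of vehicle-treated wt1 cultures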; conditions: S. cerevisiae wt1 strain (SPY 50644) growth inhibition, active compounds read high
Procedure, shortened: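 wt1 yeast, compound-treated; % growth inhibition vs vehicle control.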

[3] = NCI Yeast Anticancer Drug Screen. Data for the rad50EPP+ strain (AID 151);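 note: 0% = growth of vehicle-treated control cultures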; conditions: S. cerevisiae rad50 mutant strain, active compounds read high
Procedure, shortened: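 Strain rad50EPP+; compound exposure; % growth inhibition vs vehicle.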

[4] = NCI Yeast Anticancer Drug Screen. Data for the mgt1 strain (AID 153); conditions: S. cerevisiae mgt1 mutant growth inhibition, active compounds read high
Procedure, shortened: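 Read-out: yeast growth inhibition vs vehicle control. Strain mgt1, drawn from a panel altered in DNA damage repair or cell cycle control.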

[5] = NCI Yeast Anticancer Drug Screen. Data for the rad50 strain (AID 155);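 note: 0% = growth of vehicle-only cultures of the same strain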; conditions: S. cerevisiae rad50 strain growth inhibition, active compounds read high
Procedure, shortened: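 Genetically altered yeast (DNA repair pathway); compound treatment; growth inhibition vs vehicle ctrl.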

[6] = NCI Yeast Anticancer Drug Screen. Data for the mec2-1 strain (AID 157); conditions: S. cerevisiae mec2-1 strain, active compounds read high
Procedure, shortened: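 Cells of the genetically defined mec2-1 yeast strain are incubated with test compound. Inhibition of growth is calculated against vehicle-treated controls.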

[7] = NCI Yeast Anticancer Drug Screen. Data for the rad14 strain (AID 159);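 note: 0% = growth of vehicle-treated control cultures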; conditions: S. cerevisiae rad14 strain growth inhibition, active compounds read high
Procedure, shortened: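 Test compounds were applied to a repair-deficient yeast strain. Its growth was then compared with that of cultures given vehicle alone, and inhibition was expressed relative to those controls.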

[8] = NCI Yeast Anticancer Drug Screen. Data for the sgs1 mgt1 strain (AID 161);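 note: 0% = growth of cultures given vehicle only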; conditions: S. cerevisiae sgs1 mgt1 strain, active compounds read high
Procedure, shortened: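 Inhibition of yeast growth, normalised to vehicle-treated controls, is reported for a strain bearing genetic alterations in DNA damage repair.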

[9] = NCI Yeast Anticancer Drug Screen. Data for the CLN2oe strain (AID 163);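 note: 0% = growth of vehicle-only control cultures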; conditions: S. cerevisiae CLN2oe strain, active compounds read high
Procedure, shortened: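 Strain altered in cell-cycle control, incubated with compound; growth compared to solvent-treated controls.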

[10] = NCI Yeast Anticancer Drug Screen. Data for the cln2 rad14 strain (AID 165);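 note: 0% = growth equal to vehicle treated cultures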; conditions: S. cerevisiae cln2 rad14 strain, active compounds read high
Procedure, shortened: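 The screen exposed genetically defined yeast (cln2 rad14) to test compounds and scored growth inhibition relative to vehicle-treated controls.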

[11] = NCI Yeast Anticancer Drug Screen. Data for the bub3 strain (AID 167); conditions: S. cerevisiae bub3 mutant strain, active compounds read high
Procedure, shortened: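 Yeast carrying a defined mutation is treated with each compound, and growth is compared with that of vehicle-exposed cells to give inhibition.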

[12] = NCI Yeast Anticancer Drug Screen. Data for the wt2 strain (AID 169);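 note: 0% = growth of vehicle-treated yeast cultures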; conditions: S. cerevisiae wt2 strain growth inhibition, active compounds read high
Procedure, shortened: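 Steps: yeast strain treated with compound; growth recorded; inhibition calculated relative to cultures given vehicle alone.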

[13] = NCI Yeast Anticancer Drug Screen. Data for the mlh1 strain (AID 171);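 note: 0% = growth of vehicle-treated control cultures of the same strain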; conditions: S. cerevisiae mlh1 strain growth inhibition, active compounds read high
Procedure, shortened: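 Yeast screen: mutant strain plus compound, growth scored against vehicle control wells.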

[14] = NCI Yeast Anticancer Drug Screen. Data for the sgs1 strain (AID 173);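 note: 0% = growth of vehicle-only control cultures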; conditions: S. cerevisiae sgs1 mutant, active compounds read high
Procedure, shortened: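 Inhibition of yeast growth served as the measure. The mutant strain was treated with each compound, and growth was normalised to cultures receiving vehicle alone.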

[15] = NCI Yeast Anticancer Drug Screen. Data for the mlh1 rad18 strain (AID 175); conditions: S. cerevisiae mlh1 rad18 strain growth inhibition, active compounds read high
Procedure, shortened: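 Compound-treated yeast growth, normalised to vehicle controls. Strain bears defined DNA repair mutations.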

[16] = NCI Yeast Anticancer Drug Screen. Data for the rad18 strain (AID 177); conditions: S. cerevisiae rad18 mutant growth inhibition, active compounds read high
Procedure, shortened: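 Inhibition values reflect reduced yeast growth compared with vehicle-treated controls, using a strain engineered with a DNA damage repair defect.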

[17] = at 5.0 µM (retest, dose inferred, filed as 0.5)
[18] = at 50.0 µM (retest, dose inferred, filed as 5.0)

Measured: growth inhibition

C/C(=N\NC(=S)SCc1ccccc1)c1ccccn1
inactive: [1]; at 1.2 µM 15% | [1]; at 3.7 µM 13% | [1]; at 11.0 µM 60% | [2]; at 1.2 µM -13% | [2]; at 3.7 µM -15% | [2]; at 11.0 µM 58% | [3]; at 1.2 µM 40% | [3]; at 3.7 µM 47% | [4]; at 1.2 µM 13% | [4]; at 3.7 µM 24% | [5]; at 1.2 µM 17% | [5]; at 3.7 µM 22% | [5]; [17] 8% | [5]; at 11.0 µM 69% | [5]; [18] 0% | [6]; at 1.2 µM 38% | [6]; at 3.7 µM 51% | [6]; [17] -5% | [7]; at 1.2 µM -10% | [7]; at 3.7 µM -4% | [7]; at 11.0 µM 31% | [8]; [17] -1% | [9]; at 1.2 µM 2% | [9]; at 3.7 µM 2% | [9]; at 11.0 µM 60% | [10]; [17] 3% | [11]; at 1.2 µM 3% | [11]; at 3.7 µM 20% | [11]; [17] 30% | [12]; at 1.2 µM -36% | [12]; at 3.7 µM -25% | [13]; at 1.2 µM 13% | [13]; at 3.7 µM 24% | [14]; at 1.2 µM 37% | [14]; at 3.7 µM 46% | [15]; [17] -12% | [16]; at 1.2 µM 39% | [16]; at 3.7 µM 53%
active: [1]; at 33.0 µM 93% | [1]; at 100.0 µM 91% | [2]; at 33.0 µM 95% | [2]; at 100.0 µM 94% | [3]; at 11.0 µM 78% | [3]; at 33.0 µM 95% | [3]; at 100.0 µM 92% | [4]; at 11.0 µM 83% | [4]; at 33.0 µM 96% | [4]; at 100.0 µM 92% | [5]; at 33.0 µM 95% | [5]; at 50.0 µM 88% | [5]; at 100.0 µM 92% | [6]; at 11.0 µM 92% | [6]; at 33.0 µM 96% | [6]; [18] 96% | [6]; at 50.0 µM 90.2% | [6]; at 100.0 µM 92% | [7]; at 33.0 µM 94% | [7]; at 100.0 µM 92% | [8]; [18] 95% | [8]; at 50.0 µM 86.2% | [9]; at 33.0 µM 96% | [9]; at 100.0 µM 89% | [10]; [18] 95% | [10]; at 50.0 µM 86.1% | [11]; at 11.0 µM 82% | [11]; at 33.0 µM 95% | [11]; [18] 95% | [11]; at 50.0 µM 87% | [11]; at 100.0 µM 91% | [12]; at 11.0 µM 72% | [12]; at 33.0 µM 95% | [12]; at 100.0 µM 92% | [13]; at 11.0 µM 83% | [13]; at 33.0 µM 96% | [13]; at 100.0 µM 92% | [14]; at 11.0 µM 78% | [14]; at 33.0 µM 97% | [14]; at 100.0 µM 94% | [15]; [18] 95% | [15]; at 50.0 µM 87.5% | [16]; at 11.0 µM 80% | [16]; at 33.0 µM 96% | [16]; at 100.0 µM 91%
